From PubChem BioAssay (NCI) come the findings set out here.

Among the test systems are SK-MEL-2 melanoma; EKVX NSCLC; SN12C renal; UO-31 renal; TK-10 renal; ACHN renal; CAKI-1 renal; A498 renal; CCRF-CEM leukemia; MOLT-4 leukemia; SR leukemia; RPMI-8226 leukemia; OVCAR-8 ovarian; OVCAR-5 ovarian; OVCAR-4 ovarian; SK-OV-3 ovarian; IGROV1 ovarian; OVCAR-3 ovarian; HS 578T breast; NCI/ADR-RES ovarian.
What all share (assay): NCI-60 one-dose screen, 48 h (100 = growth as untreated, 0 = no growth, -100 = all killed)
Holding throughout (conditions): 10 µM unless noted

Molecules are shown by their SMILES. The panel holds about 83,000 compounds, 20% with a hit somewhere; the sample as a whole holds those more often.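 Plates (96-well) were seeded with cells, treated with compound at one concentration, and incubated for 48 hours before percent growth was determined.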 Values without a mark were called inactive. Activity calls are given as the source filed them. Rule for the calls: active = growth percent below 10; inactive = the rest.

`O=C1/C(=C(/c2ccccc2)N2CCOCC2)Cc2ccccc21`: the growth in the test with SK-MEL-2 melanoma was 90.4%; in the test with EKVX NSCLC it was 38%; in the test on SN12C renal it was -42.6% (active); in the test with UO-31 renal, -47.8% (active); in the test on TK-10 renal, -16.7% (active); in the test on ACHN renal, -39.6% (active). Further, the growth with CAKI-1 renal is -43.5% (active); in the test on A498 renal, 51.4%; with CCRF-CEM leukemia, 22.6%; with MOLT-4 leukemia it was 22.7%; in the test with SR leukemia, 26.6%; with RPMI-8226 leukemia, 16.5%. Further, the growth is 20.4% in the test on OVCAR-8 ovarian; 34.4% in the test with OVCAR-5 ovarian; 31.7% in the test with OVCAR-4 ovarian; 93.6% in the test on SK-OV-3 ovarian; 14% in the test on IGROV1 ovarian; -60.7% (active) in the test with OVCAR-3 ovarian. Besides, the growth with HS 578T breast was 5.18% (active); in the test with NCI/ADR-RES ovarian it was -33.1% (active).

For the molecule `CCCc1cc(=O)n2c(C(=O)Nc3ccc(F)cc3)c(C(=O)Nc3ccc(F)cc3)sc2n1`, the growth in the test on SK-MEL-2 melanoma is 70.7% [30 µM]; in the test with EKVX NSCLC, 62.5% [30 µM]; in the test with SN12C renal, 65.7% [30 µM]; in the test on UO-31 renal it was 19.3% [30 µM]; in the test on TK-10 renal, 38.9% [30 µM]; in the test with ACHN renal it was 48.4% [30 µM]. For the same molecule, the growth is 44.3% [30 µM] in the test with CAKI-1 renal; 139% [30 µM] with A498 renal; 77.1% [30 µM] in the test on CCRF-CEM leukemia; 97.9% [30 µM] with MOLT-4 leukemia; 53.4% [30 µM] in the test on SR leukemia; 78.2% [30 µM] in the test on RPMI-8226 leukemia. Besides, the growth is 16.6% [30 µM] with OVCAR-8 ovarian; 74.7% [30 µM] in the test on OVCAR-5 ovarian; 36.9% [30 µM] with OVCAR-4 ovarian; 48.5% [30 µM] with SK-OV-3 ovarian; 72.6% [30 µM] with IGROV1 ovarian; 35.3% [30 µM] in the test with OVCAR-3 ovarian. Further, the growth in the test on HS 578T breast was 6.12% [30 µM] (active); in the test with NCI/ADR-RES ovarian, 33% [30 µM].

`OCc1ccc(N2CCc3cccc(F)c3C2)cc1Cl`: the growth in the test with SK-MEL-2 melanoma was 91.1% [0.1 µM]; in the test on EKVX NSCLC, 104% [0.1 µM]; in the test with SN12C renal it was 92.9% [0.1 µM]; in the test with UO-31 renal, 91.6% [0.1 µM]; in the test with TK-10 renal, -0.0842% [0.1 µM] (active); with ACHN renal, 108% [0.1 µM]. Moreover, the growth was 63.5% [0.1 µM] with CAKI-1 renal; -16.3% [0.1 µM] (active) with A498 renal; 96% [0.1 µM] in the test with CCRF-CEM leukemia; 100% [0.1 µM] in the test on MOLT-4 leukemia; 87.6% [0.1 µM] with SR leukemia; 71.4% [0.1 µM] in the test with RPMI-8226 leukemia. The growth with OVCAR-8 ovarian is 91.4% [0.1 µM]; with OVCAR-5 ovarian, -11.7% [0.1 µM] (active); in the test with OVCAR-4 ovarian it was 32.7% [0.1 µM]; with SK-OV-3 ovarian it was 72.5% [0.1 µM]; with IGROV1 ovarian, 21.2% [0.1 µM]; with OVCAR-3 ovarian, 11.8% [0.1 µM]. Also, the growth in the test with HS 578T breast is 99.2% [0.1 µM]; in the test with NCI/ADR-RES ovarian, 87% [0.1 µM].

Turning to `Cc1[nH]c(-c2cc(N)ccc2Cl)c2c1C(=O)CCCC2`, the growth in the test with SK-MEL-2 melanoma was 31%; with EKVX NSCLC, 36.5%; in the test with SN12C renal, 35%; in the test with UO-31 renal, 10.1%; with TK-10 renal, 1.81% (active); with ACHN renal it was 19.8%. Also, the growth in the test on CAKI-1 renal was 2.45% (active); in the test with A498 renal, 27%; in the test on CCRF-CEM leukemia, 52.3%; with MOLT-4 leukemia, 52.7%; with SR leukemia, 44.8%; in the test with RPMI-8226 leukemia, 12.7%. Moreover, the growth with OVCAR-8 ovarian was 22.2%; in the test on OVCAR-5 ovarian it was 49.3%; with OVCAR-4 ovarian, 36.4%; in the test with SK-OV-3 ovarian, 11.7%; in the test on IGROV1 ovarian, 20.6%; in the test on OVCAR-3 ovarian, 30.4%. Also, the growth was 7.36% (active) with HS 578T breast and 33% in the test with NCI/ADR-RES ovarian.

On to `CCC([N+](=O)[O-])S(=O)(=O)c1ccc(C)cc1` (configuration not stated), for which the growth in the test on SK-MEL-2 melanoma is 107%; in the test with EKVX NSCLC it was 110%; with SN12C renal it was 95.3%; with UO-31 renal it was 82%; in the test on TK-10 renal it was 102%; with ACHN renal, 104%. Moreover, the growth with CAKI-1 renal is 80%; in the test with A498 renal, 103%; in the test with CCRF-CEM leukemia it was 99%; in the test with MOLT-4 leukemia it was 117%; with SR leukemia, 113%; in the test on RPMI-8226 leukemia, 106%. In addition, the growth was 95.3% with OVCAR-8 ovarian; 88.2% in the test with OVCAR-5 ovarian; 93.6% with OVCAR-4 ovarian; 108% in the test with SK-OV-3 ovarian; 103% in the test on IGROV1 ovarian; 150% in the test on OVCAR-3 ovarian. In addition, the results for the growth with HS 578T breast and with NCI/ADR-RES ovarian were 129% and 92.3%, respectively.

Turning to `C#CCOc1ccc2ncnc(N3CCC(NC(=O)CCl)CC3)c2c1`, the growth in the test on SK-MEL-2 melanoma is 69.6% [8.25 µM]; in the test on EKVX NSCLC, 72.7% [8.25 µM]; in the test on SN12C renal, 63.6% [8.25 µM]; in the test with UO-31 renal, 40.6% [8.25 µM]; in the test on TK-10 renal, 69% [8.25 µM]; in the test on ACHN renal it was 57.6% [8.25 µM]. Further, the growth was 71.4% [8.25 µM] in the test on CAKI-1 renal; 29.9% [8.25 µM] in the test with A498 renal; 39.8% [8.25 µM] with CCRF-CEM leukemia; 40.9% [8.25 µM] in the test with MOLT-4 leukemia; 62.6% [8.25 µM] with SR leukemia; 44.4% [8.25 µM] with RPMI-8226 leukemia. For the same molecule, the growth was 76.3% [8.25 µM] in the test on OVCAR-8 ovarian; 100% [8.25 µM] in the test with OVCAR-5 ovarian; 36.5% [8.25 µM] in the test with OVCAR-4 ovarian; 69.6% [8.25 µM] in the test with SK-OV-3 ovarian; 51.4% [8.25 µM] in the test on IGROV1 ovarian; 68.2% [8.25 µM] in the test on OVCAR-3 ovarian.

With `Oc1cccc(-c2nc(N3CCOCC3)c3c4c(sc3n2)CCCC4)c1`, the growth with SK-MEL-2 melanoma was 71.3%; with EKVX NSCLC, 34.4%; in the test on SN12C renal, 38.8%; in the test with UO-31 renal, 13.1%; in the test with TK-10 renal, 70.6%; in the test with ACHN renal, 38.3%. The growth in the test on CAKI-1 renal was 69.8%; in the test with A498 renal it was 114%; in the test on CCRF-CEM leukemia it was 60.5%; with MOLT-4 leukemia, 24%; with SR leukemia it was 70.3%; in the test with RPMI-8226 leukemia it was 61%. Also, the growth in the test on OVCAR-8 ovarian is 51.9%; in the test on OVCAR-5 ovarian it was 82.7%; in the test on OVCAR-4 ovarian it was 45.9%; in the test with SK-OV-3 ovarian it was 30.6%; in the test with IGROV1 ovarian it was 3.92% (active); in the test with OVCAR-3 ovarian, 56.9%. In addition, the growth with HS 578T breast is 10.2%.
